Screening results (PubChem)
Hits are enriched below; roughly 9.5% of the tested compounds scored in any of these assays.
SARS PLpro yeast: blocks SARS-CoV papain-like protease in a yeast assay | S. cerevisiae expressing SARS-CoV PLpro, growth rescue | Potency, µM (highest dose often 32.9 µM), for the others: top-dose activity, positive = growth rescue, hits mostly activators | 330,000 compounds, 0.19% hits; further: potency means the concentration at half of the fitted maximal effect; 0% is about no effect; nearly all actives have a fitted effect of over 55% in size
Pf growth 96h: inhibits malaria parasite growth, 96 h. AID 504834. 320,000 compounds, 6.9% hits. Potency, µM (series often up to 28.7 µM), for the others: at the highest dose activity change, negative = inhibition, most hits filed as inhibitors. P. falciparum luciferase reporter growth, 96 h; active means well fitted inhibition curve with a large enough effect; inconclusive means small, poorly fitted or top-dose-only effect, or another doubt; inactive means no such curve, though single readings can be large or run the other way; further: potency means the concentration at half of the fitted maximal effect; on the % scale 0 is the no-effect control and ±100 the full control effect
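Two-generation exposure (96 h) targets delayed-death phenotype. Reporter parasites carrying integrated firefly luciferase, in red cells at 2% hematocrit and 0.05% parasitemia final, kept at 37 C, 5% CO2; luminescence loss indicates inhibition.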
RE007 growth inh: less growth of the S. pombe RE007 Vpr strain. S. pombe RE007 Vpr strain, BacTiter-Glo ATP luminescence, 24 h. Potency, µM (titrated, usually from 92.2 µM), for inactives: top-dose activity change, negative = less growth, actives largely listed as inhibitors. 360,000 compounds, 0.21% hits; active means well fitted falling curve with a large enough effect; inconclusive means small, poorly fitted or top-dose-only effect; inactive means no such curve, though single readings can be large or run the other way; further: potency means the concentration at half of the fitted maximal effect; on the % scale 0 is the no-effect control and ±100 the full control effect; nearly all actives have a fitted effect of over 50% in size
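Fission yeast RE007 carrying one integrated HIV-1 vpr copy, seeded at OD 0.01 in PMG+AL medium with 23 nL pinned compound. Grown 24 h at 30 degrees; viability read by BacTiter-Glo luminescence after 5 min.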
NS1 inh: influenza NS1 inhibition; Potency, µM (top dose mostly 46.1 µM), for the others: at the top dose activity, positive = more growth; 270,000 compounds, 0.4% hits; further: potency means the concentration at half of the fitted maximal effect; actives are rising curves; nearly all actives have a fitted effect of over 50% in size
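Growth recovery, yeast-based: influenza A NS1 expressed in S. cerevisiae causes slow growth, and suppressors are detected by OD600. The parent strain without NS1 is used as positive control.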
Pf growth 48h: inhibits P. falciparum growth in the first generation, 48 h. 310,000 compounds, 5.9% hits. Potency, µM (series often up to 28.7 µM), for the others: at the top dose activity change, negative = inhibition, hits mostly inhibitors. P. falciparum luciferase growth in erythrocytes, 48 h. AID 504832; active means well fitted inhibition curve with a large enough effect; inconclusive means small, poorly fitted or top-dose-only effect, or another doubt; inactive means no such curve, though single readings can be large or run the other way; further: potency means the concentration at half of the fitted maximal effect; on the % scale 0 is the no-effect control and ±100 the full control effect
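Read-out is firefly luciferase luminescence from an integrated reporter in P. falciparum, so falling signal marks reduced parasite growth. Infected erythrocytes were at 2% hematocrit and 0.1% parasitemia (final) in Albumax-supplemented RPMI 1640.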
Flu NS1 inh: validation of influenza NS1 protein function inhibitors | 1,400 tested, under 10 active | activity change, negative = inhibition, % at 32.9 µM | shares compounds with NS1 inh | influenza NS1 function cell assay, 15-point titration; further: 0% is about no effect
* = called active by the depositor; u = inconclusive; x = no result shown; ! = a repeat was not active; [ ] = dose if it differs, or a comment. Unless noted, the call rests on the fitted dose curve.

SMILES | SARS PLpro yeast | Pf growth 96h | RE007 growth inh | NS1 inh | Pf growth 48h | Flu NS1 inh
Cc1ccc(S(=O)(=O)n2nc(C)cc2N)cc1 | 1% | u | 2% | 22µM* | 19% | 3
O=c1cc[nH]c2c1ccc1c(=O)cc[nH]c12 | 12% | -27% | -2% | 7% | x | x
COc1cc(/C=C(\C#N)C(=O)NCC2CCCO2)ccc1OCCC(C)C (stereo not drawn) | 0% | -8% | -19% | 8% | u | x
CC(=O)c1ccc(NS(=O)(=O)c2cccc(C(=O)Nc3ccccc3C(=O)O)c2)cc1 | 6% | 22% | 4% | 13µM* | 27% | 31
CCOC(=O)C1(Cc2cccc(F)c2)CCN(C(=O)c2cscn2)CC1 | -2% | u | -4% | -1% | -3% | x
Cc1cc(C)nc(SCc2nnc(SCC(=O)O)n2-c2ccccc2)n1 | 0% | 0% | -7% | 0% | 2% | x
C=CCNC(=O)/C(C#N)=C/c1cn(-c2ccccc2)nc1-c1ccc(OC)c([N+](=O)[O-])c1 | 23% | u | -22% | u | u | 30
CN(CC(=O)Nc1cccc2ccccc12)C(=O)c1cccc(S(=O)(=O)N(C)C)c1 | 2% | u | -4% | u | u | -6
COc1ccc(CCNC(=O)Cn2ccc3cc(S(=O)(=O)N4CCCC4)ccc32)cc1OC | 7% | 15% | 6% | 2.5µM* | u | -5
Cc1ccc(S(C)(=O)=NS(=O)(=O)c2cccc3nsnc23)cc1 (stereo not drawn) | 1% | -20% | -7% | 1% | -7% | x
Cc1ccc(C2=NN(CCC(=O)NCc3ccc4c(c3)OCO4)C(=O)CC2)cc1 | 2% | u | 4% | -3% | 6% | x
O=C(Nc1ccc2c(c1)nc1n2CCSC1)c1ccco1 | -19% | 10% | -6% | u | 153% | x
O=C(NCCc1ccccc1)C(=O)NCC1OCCCN1S(=O)(=O)c1cc(F)ccc1F (stereo not drawn) | 11% | u | 8% | 5% | u | x
O=C(Nc1cccs1)Nc1c(F)c(F)c(F)c(F)c1F | 9% | 89% | 5% | -31% | u | x
O=C(N/N=C/c1cccc2ccccc12)c1cccnc1 | -2% | 12% | -7% | -2% | x | x
O=C(Cn1cnc2scc(-c3ccc(Cl)cc3)c2c1=O)N1CCOCC1 | 0% | 18% | -8% | u | 71% | -16
CC(C)(C)c1nc(CN2CCOCC2)cc(CN2CCOCC2)c1O | -6% | u | 0% | -6% | x | x
O=C(Cn1cnc([N+](=O)[O-])n1)NCc1ccccc1 | -4% | -14% | 15% | 3.5µM* | 3% | 3
COC(=O)C1=C(C)N2C(=O)CSC2=NC1c1ccc2c(c1)OCO2 (stereo not drawn) | -7% | x | 22% | 13µM* | u | 31
CC1=Nc2nc(N3CCCCC3)c(C#N)c3c4c(nc(c23)N1)N(c1ccc(C(C)C)cc1)C(=O)C4 | -3% | 1.2µM* | -4% | 11µM* | u | 12
Cc1ccc(/C=N/NC(=O)CSc2nc3ccccc3c(=O)n2-c2ccccc2)s1 | -16% | u | -18% | 29% | u | x
CCOC(=O)C1=C(COC(=O)c2ccco2)NC(=O)NC1CC (stereo not drawn) | 1% | 23% | -5% | x | 6% | x
CC1=C(C(=O)Nc2ccccc2)C(c2coc3ccccc3c2=O)C2=C(CCCC2=O)N1 (stereo not drawn) | 18% | -10% | 13% | 12% | -14% | x
CC1CCCN(CCCNC(=O)c2ccc3c(c2)N(Cc2cccc(Cl)c2)C(=O)c2ccccc2S3=O)C1 (stereo not drawn) | x | x | -9% | x | x | x
CCOC(=O)c1c(NC(=O)CSc2nnc(C)c(=O)[nH]2)sc(C)c1-c1ccc(C)cc1 | 0% | 3% | -5% | -35% | -5% | x
SMILES | SARS PLpro yeast | Pf growth 96h | RE007 growth inh | NS1 inh | Pf growth 48h | Flu NS1 inh
Cc1ccccc1C(=O)Nc1cccc(C(=O)Nc2ccccc2C(=O)O)c1 | -4% | -26% | 0% | 11µM* | 4% | 14
O=C(O)/C(=C\c1ccccc1)Cc1ccccc1 | x | x | x | 0% | x | x
O=Cc1ccc(N2CCCC2)o1 | 1% | 17% | 3% | x | 15% | x
O=C(CSc1cn(CC(=O)N2CCOCC2)c2ccccc12)N1CCOCC1 | 13% | u | -3% | u | 0% | 6
Cn1ncc(Cl)c1C(=O)N1CCN(C(=O)c2ccco2)CC1 | 0% | -29% | 1% | -7% | 5% | x
O=C(CSc1nc(-c2ccccc2)cc(=O)[nH]1)Nc1ccc(F)c(F)c1 | -1% | 29% | -10% | 2% | 1% | x
Cc1c(N=Cc2cccs2)c(=O)n(-c2ccccc2)n1C | 2% | 16% | 5% | 14µM* | x | 0
Cc1ccc(NC(=O)CSc2nc(O)cc(=O)n2C)cc1 | -1% | -1% | -2% | 11µM* | -4% | u
O=C(c1ccc2c(=O)n(CC3CCCO3)c(=S)[nH]c2c1)N1CCN(c2ccccc2)CC1 (stereo not drawn) | -3% | 38% | 26% | u | 13% | 0
COc1ccc(S(=O)(=O)N(C)C[C@@H]2Oc3cc(C#CC4CCCCC4)ccc3S(=O)(=O)N([C@@H](C)CO)C[C@@H]2C)cc1 | x | x | 1% | x | x | x
C/C(=N\NC(=O)c1[nH]c2c([N+](=O)[O-])cc(C)cc2c1-c1ccccc1)c1cccnc1 | -8% | 165% | 11% | 8.9µM* | u | -14
Cc1c(NC(=O)C2CCCN2S(=O)(=O)c2ccccc2)c(=O)n(-c2ccccc2)n1C (stereo not drawn) | 1% | -19% | 4% | 7.1µM* | 10% | -10
CCCCC1=CC2=CC(=O)C(C)(OC(=O)CC)C(=O)C2=CN1CCOC (stereo not drawn) | -3% | 21% | -16% | u | u | 8
COCc1cc(CN2CCCC2)c(O)c2ncccc12 | 0% | u | -7% | 0.71µM* | 2.9µM* | u
CN(C)S(=O)(=O)c1ccc(C(=O)NCc2nnc(SCC(=O)NCc3ccco3)o2)cc1 | -3% | -15% | 2% | -10% | 56% | x
COc1ccc(-c2cc(C(=O)Nc3nc4c(C)cccc4s3)c3ccccc3n2)cc1OC | -3% | u | 17% | 11µM* | 20% | 9
O=C(CC(c1ccccc1)c1ccccc1)Nc1ccc(C(=O)O)cc1 | -1% | -16% | -2% | 4% | 0% | x
Cc1ccc(-c2cc(C(=O)Nc3ccc(S(=O)(=O)Nc4nc(C)cc(C)n4)cc3)c3ccccc3n2)cc1 | -2% | u | 10% | 14µM* | u | 13
